Only a selection was taken, and hits are over-represented in it overall.
ST2 IL33 inh: IL1RL1 inhibition. AlphaLISA ST2-Fc/biotin-IL-33 interaction, 1 h. inhibition, % for hits at 17 µM. AID 1259354. Q01638. hit rate 2.3% among 78,000; in the data active means inhibition above about 30%
Target sequence (Q01638 whole entry, looked up): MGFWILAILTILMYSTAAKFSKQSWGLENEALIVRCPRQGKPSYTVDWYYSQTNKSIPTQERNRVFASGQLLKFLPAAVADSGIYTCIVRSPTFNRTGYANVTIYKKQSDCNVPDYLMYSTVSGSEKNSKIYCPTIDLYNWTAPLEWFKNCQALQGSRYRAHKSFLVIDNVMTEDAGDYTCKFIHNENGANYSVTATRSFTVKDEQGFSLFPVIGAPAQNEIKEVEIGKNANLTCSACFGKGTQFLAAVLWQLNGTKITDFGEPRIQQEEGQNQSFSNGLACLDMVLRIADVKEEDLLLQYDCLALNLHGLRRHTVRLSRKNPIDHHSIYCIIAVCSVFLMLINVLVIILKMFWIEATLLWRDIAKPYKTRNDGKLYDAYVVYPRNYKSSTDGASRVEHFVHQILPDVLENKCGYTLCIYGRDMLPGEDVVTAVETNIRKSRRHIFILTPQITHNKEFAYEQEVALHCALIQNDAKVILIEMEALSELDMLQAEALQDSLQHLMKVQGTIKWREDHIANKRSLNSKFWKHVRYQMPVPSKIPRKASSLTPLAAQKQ
* hit, by the source's call; i = inactive.

SMILES	ST2 IL33 inh
CCn1cc(-c2c(-c3ccccc3)ncn2Cc2sc(COC)nc2C)c(C)n1	i
O=C(CN1CCCCCC1)N1CCCc2c1c(=O)oc1ccc(O)cc21	i
Cc1c(C(=O)NCCCN2CCCC2)oc2ccc(S(=O)(=O)N3CC(C)CC(C)C3)cc12 (centres undefined)	i
Cc1cc(=O)oc2cc(OC(=O)COc3ccc(Br)cc3)ccc12	i
Cc1cccc(-n2c(-c3ccc(F)cc3)cn3c4c(=O)n(C)c(=O)n(C)c4nc23)c1	i
COCCNc1ncnc2c1cnn2-c1ccc(C)cc1C	i
CC(=O)NC[C@H]1O[C@@H](CO)[C@@H](O)[C@H]1N1CCN(c2ccccc2)CC1	37.0%*
c1ccc(N2CCN(Cc3ccsc3)CC2)cc1	i
Cc1cc[n+](C2C(c3ccc(Br)cc3)C(C#N)=C([S-])NC2(O)C2CC2)cc1 (centres undefined)	55.0%*
CC(C)n1c(-c2ccccc2)csc1=Nc1ccccc1	70.0%*
COc1ccc(-n2c(=O)[nH]cc(C(=O)Nc3ccc(F)cc3F)c2=O)cc1	i
Cc1ccc(NC(=O)c2cnc3sccn3c2=O)cc1F	i
N#Cc1c2nc[nH]c(=O)c2c2n1CCC2	i
Cc1nc(C(C)NC(=O)Cc2[nH]nc3ccccc23)n[nH]1 (centres undefined)	i
Cc1ccc(N2C(=O)S/C(=C\c3ccc4c(c3)OCO4)C2=O)cc1	i
COc1cccc2sc(=NC(=O)c3nc4ccccc4s3)n(C)c12	i
Cc1nc2ccc3nc(NC(=O)c4cccc(Br)c4)sc3c2s1	i
CCCCc1cc(C[C@H]2CNCC[C@H]2CC(=O)N2CCN(C(C)=O)CC2)no1	43.0%*
CC(C)NC(=O)NC[C@H]1O[C@@H](CO)[C@@H](O)[C@H]1N(C)CCc1ccccc1	i
NC(=O)C(=O)NC1CCCN(Cc2ccc(F)cc2)C1 (centres undefined)	i
CCCC(C)NC(=O)c1ccc(N(C)C)cc1 (centres undefined)	i
O=C(Cn1cnc2c(oc3ccccc32)c1=O)Nc1ccc(F)cc1	i
COc1ccc(OCc2nc3ccccc3[nH]2)cc1	i
CCOc1ccc(-c2nc3s/c(=C\C4=Cc5ccccc5OC4C)c(=O)n3n2)cc1 (centres undefined)	i
Nc1ccc(/C=C/C2C=CC=CC2)cc1 (centres undefined)	47.0%*
SMILES	ST2 IL33 inh
Cc1nccn1-c1c2c(c(C#N)c3nc4ccccc4n13)CCC2	i
Cc1ccccc1N=C(NN)c1ccccn1	i
O=C(Nc1cc(Cl)ccc1Cl)c1ccccc1Br	i
N#CC1=C(N)Oc2n[nH]c(-c3ccccc3)c2C1c1cccc(Br)c1 (centres undefined)	i
CCn1c(=O)ccc2cc(OC)ccc21	31.0%*
Cc1cccc2ncc(C(=O)N(Cc3ccccc3)CC(C)CO)c(=O)n12 (centres undefined)	i
O=C1CC(c2ccc(OC3OC(CO)C(O)C(O)C3OC3OCC(O)(CO)C3O)cc2)Oc2cc(O)ccc21 (centres undefined)	i
CCN(CC)S(=O)(=O)c1ccc(C(=O)N=c2sc3ccccc3n2C)cc1	i
COc1ccc(C(=O)Nc2ccc(-c3nc4cc(C)ccc4o3)c(O)c2)cc1Cl	30.0%*
CCn1cc(C(=O)NC2CCCC2)c(=O)c2cc(S(=O)(=O)N3CC(C)CC(C)C3)ccc21 (centres undefined)	i
Cc1ccc(NC(=O)c2cc(C3CC3)on2)cc1C	i
Cc1cc(C)nc(SCC(=O)N2CCCc3ccccc32)n1	i
CCn1c2ccccc2c2cc(/C=C/[N+](=O)[O-])ccc21	38.0%*
C=CCn1cc(CN2CCC(O)(c3ccccc3C)C2)c(C)n1 (centres undefined)	i
COC(=O)c1c(NC(=O)COc2ccc(C(C)C)cc2)sc2c1CCC2	i
Cc1ccc(NC(=O)CNC(=O)c2cnc3ccnn3c2C)c(F)c1	i
COc1ccc(-c2ccnc(N[C@H]3CO[C@H]4[C@@H]3OC[C@@H]4NS(=O)(=O)c3cccc4cccnc34)n2)cc1	i
O=C1c2ccc([N+](=O)[O-])cc2C(=O)N1c1c[nH]c(=O)[nH]c1=O	i
COc1ccc(NC(=O)COc2ccccc2)c([N+](=O)[O-])c1	i
CC1(C)Cc2nc3sc4c(OCC(=O)c5ccccc5)ncnc4c3cc2CO1	i
O=C(Nc1ccc([N+](=O)[O-])cc1)c1cc(I)ccc1Cl	i
COc1ccc(-c2csc(/C(C#N)=C\Nc3cccc(C(F)(F)F)c3)n2)cc1OC	i
COc1ccc(/C=C2/C=C(c3cc(OC)ccc3OC)OC2=O)c(OC)c1	40.0%*
COc1cc(/C=C2/C(=O)NN(c3ccc(Cl)cc3)C2=O)cc([N+](=O)[O-])c1O	i
N#Cc1ccccc1N=Cc1cc2c(cc1[N+](=O)[O-])OCO2	i
SMILES	ST2 IL33 inh
Cn1nc(-c2ccc(Cl)cc2)c2cc(C(=O)NCCCN3CCCCCC3)sc21	i
N#C/C(=C\c1cccs1)c1nc(-c2ccc(Cl)c(Cl)c2)cs1	i
COc1ccc(-n2c(CN3CCN(S(=O)(=O)c4ccc(F)c(Cl)c4)CC3)nc3cccnc32)cc1	i
Fc1ccc(C(Nc2ccccn2)c2c[nH]c3ccccc23)cc1 (centres undefined)	i
COc1ccc2nc3oc(C(=O)Nc4cc(OC)c(OC)c(OC)c4)cc3cc2c1	i
Cc1ccc(NCN2C(=O)S/C(=C/c3ccccc3)C2=O)cc1Cl	i
COc1ccc(C(=O)ON=C2c3ccccc3-c3ccccc32)cc1	40.0%*
CCCCn1c(C(C)NC(=O)COc2ccccc2)nc2ccccc21 (centres undefined)	i
Cc1c(N=Cc2ccc(F)cc2)c(=O)n(-c2ccccc2)n1C	i
COc1ccc2cc3cc(C(=O)Nc4cccc(Cl)c4)oc3nc2c1	36.0%*
O=C(Cn1c(=O)n(-c2ccccc2)c(=O)c2sccc21)NC1CCCC1	i
c1ccc2[nH]c([C@H]3CCN(C4CCC4)C3)nc2c1	i
O=C(c1ccc2c(c1)OCO2)N1CCN=C1SCc1c(F)cccc1Cl	i
N#Cc1nc(COc2ccc(Cl)cc2)oc1N1CCCCC1	73.0%*
O=C(NC[C@H]1O[C@@H](CO)[C@@H](O)[C@H]1N1CCN(c2cccc(C(F)(F)F)c2)CC1)c1cccs1	i
COc1cc(C2C3=C(CCCC3=O)Nc3ccccc3N2C(=O)c2ccccc2)ccc1O (centres undefined)	i
COc1ccc(Br)cc1/C=C1/SC(=N)N(c2ccc3c(c2)OCO3)C1=O	40.0%*
O=C1c2ccc([N+](=O)[O-])cc2C(=O)N1CN1CCCCC1	i
O=C(CC(=O)N1CCC[C@H]1CO)NC12CC3CC(CC(C3)C1)C2	i
CCCSc1oc(-c2cccs2)nc1S(=O)(=O)c1ccccc1	i
CC1=C[C@@H](CNC(=O)c2ccc(C#N)cc2)[C@H](C(C)C)C[C@H]1CC(=O)NCc1cccnc1	i
COc1ccc(Cn2cnc([N+](=O)[O-])c2)cc1Br	i
O=C(NCc1ccco1)c1ccc2c(c1)N(Cc1cccc(Cl)c1)C(=O)CS2	i
